# The supplement of paper PMC4022240
# ± gives the standard deviation.
# T1: HaloTag-ATRX ADD domain (163-292)
# T1 chain: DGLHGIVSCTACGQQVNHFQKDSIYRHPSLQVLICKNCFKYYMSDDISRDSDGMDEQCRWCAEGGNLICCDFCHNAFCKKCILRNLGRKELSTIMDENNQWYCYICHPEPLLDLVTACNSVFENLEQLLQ
# Experiments:
# Assay in all cases: peptide microarray binding signal (635 nm), min-max normalized on array (fraction of array maximum); higher = stronger binding
# Conditions in all cases: peptide region: H3 1-13
# [1] = target: T1, HaloTag-ATRX ADD domain (163-292)
# Protocol: (§1)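 Histone 13-mer peptides were synthesized as cellulose conjugates with a C-terminal 20-atom PEG linker and printed in triplicate on nitrocellulose. The sequence given is the unmodified backbone; PTMs (Kme1/2/3, Kac, Sph/Tph, Rme/Rme2a/Rme2s, Rcit) are listed in the label and the 'peptide modifications' condition. Slides were probed at 4 °C for 1 h with biotin-labelled (HQ)5-HaloTag reader fusions (ATRX-ADD, ING2-PHD) then streptavidin-Alexa647, or with rabbit histone antibodies then anti-rabbit Alexa647. The mean 635 nm signal of the triplicate spots was scaled 0-1 between the lowest and highest values on each array.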
# [2] = target: HaloTag-ING2 PHD (mouse Ing2 200-280)
# Protocol: as §1
# [3] = target: anti-H3K4me3 antibody ab8580
# Protocol: as §1
# [4] = target: anti-H3K9me3 antibody ab8898
# Protocol: as §1
# [5] = peptide modifications: H3K4me3 H3K9me2, binder concentration: 1:2,000 dilution
# [6] = peptide modifications: H3K4me3 H3K9me2, binder concentration: 1:10,000 dilution
# [7] = peptide modifications: H3K4me3 H3K9me1, binder concentration: 1:2,000 dilution
# [8] = peptide modifications: H3K4me3 H3K9me1, binder concentration: 1:10,000 dilution
# [9] = peptide modifications: H3K9ac H3S10ph, binder concentration: 1:2,000 dilution
# [10] = peptide modifications: H3K4me2 H3K9me2, binder concentration: 1:2,000 dilution
# [11] = peptide modifications: H3K4me2 H3K9me2, binder concentration: 1:10,000 dilution
# [12] = peptide modifications: H3K4me1 H3T6ph, binder concentration: 1:2,000 dilution
# [13] = peptide modifications: H3K4me1 H3T6ph, binder concentration: 1:10,000 dilution
# [14] = peptide modifications: H3K4me2, binder concentration: 1:2,000 dilution
# [15] = peptide modifications: H3K4me2, binder concentration: 1:10,000 dilution
# [16] = peptide modifications: H3K4me2 H3K9ac, binder concentration: 1:2,000 dilution
# [17] = peptide modifications: H3K4me2 H3K9ac, binder concentration: 1:10,000 dilution
# [18] = peptide modifications: H3K4me3 H3T6ph, binder concentration: 1:2,000 dilution
# [19] = peptide modifications: H3K4me3 H3T6ph, binder concentration: 1:10,000 dilution
# [20] = peptide modifications: H3K9me2, binder concentration: 1:2,000 dilution
# [21] = peptide modifications: H3K9me2, binder concentration: 1:10,000 dilution
# [22] = peptide modifications: H3K9ac, binder concentration: 1:2,000 dilution
# [23] = peptide modifications: H3K9ac, binder concentration: 1:10,000 dilution
binder,measurement,setting,value
ARTKQTARKSTGG [H3 1-13 A R T Kme3 Q T A R Kme2 S T G G],peptide microarray binding signal,"[1]; peptide modifications: H3K4me3 H3K9me2, binder concentration: 50 nM",0.0174 ± 0.00053
same,peptide microarray binding signal,"[1]; peptide modifications: H3K4me3 H3K9me2, binder concentration: 500 nM",0.0402 ± 0.003
same,peptide microarray binding signal,"[2]; peptide modifications: H3K4me3 H3K9me2, binder concentration: 10 nM",0.735 ± 0.11
same,peptide microarray binding signal,"[2]; peptide modifications: H3K4me3 H3K9me2, binder concentration: 100 nM",0.869 ± 0.12
same,peptide microarray binding signal,[3]; [5],0.929 ± 0.063
same,peptide microarray binding signal,[3]; [6],0.889 ± 0.23
same,peptide microarray binding signal,[4]; [5],0.11 ± 0.025
same,peptide microarray binding signal,[4]; [6],0.0347 ± 0.004
ARTKQTARKSTGG [H3 1-13 A R T Kme3 Q T A R Kme S T G G],peptide microarray binding signal,"[1]; peptide modifications: H3K4me3 H3K9me1, binder concentration: 50 nM",0.0117 ± 0.0004
same,peptide microarray binding signal,"[1]; peptide modifications: H3K4me3 H3K9me1, binder concentration: 500 nM",0.025 ± 0.0009
same,peptide microarray binding signal,"[2]; peptide modifications: H3K4me3 H3K9me1, binder concentration: 10 nM",0.411 ± 0.074
same,peptide microarray binding signal,"[2]; peptide modifications: H3K4me3 H3K9me1, binder concentration: 100 nM",0.338 ± 0.07
same,peptide microarray binding signal,[3]; [7],0.484 ± 0.13
same,peptide microarray binding signal,[3]; [8],0.592 ± 0.25
same,peptide microarray binding signal,[4]; [7],0.108 ± 0.018
same,peptide microarray binding signal,[4]; [8],0.0413 ± 0.0047
ARTKQTARKSTGG [H3 1-13 A R T K Q T A R Kac Sph T G G],peptide microarray binding signal,"[1]; peptide modifications: H3K9ac H3S10ph, binder concentration: 500 nM",0.0136 ± 0.00075
same,peptide microarray binding signal,"[2]; peptide modifications: H3K9ac H3S10ph, binder concentration: 100 nM",0.0173 ± 0.0011
same,peptide microarray binding signal,[3]; [9],0.000925 ± 2.1e-05
same,peptide microarray binding signal,[4]; [9],0.00113 ± 0.00013
ARTKQTARKSTGG [H3 1-13 A R T Kme2 Q T A R Kme2 S T G G],peptide microarray binding signal,"[1]; peptide modifications: H3K4me2 H3K9me2, binder concentration: 50 nM",0.0279 ± 0.0029
same,peptide microarray binding signal,"[1]; peptide modifications: H3K4me2 H3K9me2, binder concentration: 500 nM",0.0628 ± 0.0034
same,peptide microarray binding signal,"[2]; peptide modifications: H3K4me2 H3K9me2, binder concentration: 10 nM",0.766 ± 0.063
same,peptide microarray binding signal,"[2]; peptide modifications: H3K4me2 H3K9me2, binder concentration: 100 nM",0.786 ± 0.077
same,peptide microarray binding signal,[3]; [10],0.408 ± 0.12
same,peptide microarray binding signal,[3]; [11],0.343 ± 0.15
same,peptide microarray binding signal,[4]; [10],0.0325 ± 0.0041
same,peptide microarray binding signal,[4]; [11],0.0104 ± 0.00076
ARTKQTARKSTGG [H3 1-13 A R T Kme Q Tph A R K S T G G],peptide microarray binding signal,"[1]; peptide modifications: H3K4me1 H3T6ph, binder concentration: 50 nM",0.00661 ± 0.00014
same,peptide microarray binding signal,"[1]; peptide modifications: H3K4me1 H3T6ph, binder concentration: 500 nM",0.0257 ± 0.00052
same,peptide microarray binding signal,"[2]; peptide modifications: H3K4me1 H3T6ph, binder concentration: 10 nM",0.087 ± 0.04
same,peptide microarray binding signal,"[2]; peptide modifications: H3K4me1 H3T6ph, binder concentration: 100 nM",0.211 ± 0.02
same,peptide microarray binding signal,[3]; [12],0.00296 ± 0.00042
same,peptide microarray binding signal,[3]; [13],0.00194 ± 0.00011
same,peptide microarray binding signal,[4]; [12],0.00414 ± 0.00036
same,peptide microarray binding signal,[4]; [13],0.00259 ± 0.00028
ARTKQTARKSTGG [H3 1-13 A R T Kme2 Q T A R K S T G G],peptide microarray binding signal,"[1]; peptide modifications: H3K4me2, binder concentration: 50 nM",0.00564 ± 0.00013
same,peptide microarray binding signal,"[1]; peptide modifications: H3K4me2, binder concentration: 500 nM",0.0118 ± 0.00057
same,peptide microarray binding signal,"[2]; peptide modifications: H3K4me2, binder concentration: 10 nM",0.0623 ± 0.0073
same,peptide microarray binding signal,"[2]; peptide modifications: H3K4me2, binder concentration: 100 nM",0.0581 ± 0.0074
same,peptide microarray binding signal,[3]; [14],0.03 ± 0.01
same,peptide microarray binding signal,[3]; [15],0.0164 ± 0.0011
same,peptide microarray binding signal,[4]; [14],0.00156 ± 0.00023
same,peptide microarray binding signal,[4]; [15],0.00115 ± 2e-05
ARTKQTARKSTGG [H3 1-13 A R T Kme2 Q T A R Kac S T G G],peptide microarray binding signal,"[1]; peptide modifications: H3K4me2 H3K9ac, binder concentration: 50 nM",0.0115 ± 0.00036
same,peptide microarray binding signal,"[1]; peptide modifications: H3K4me2 H3K9ac, binder concentration: 500 nM",0.0237 ± 0.0019
same,peptide microarray binding signal,"[2]; peptide modifications: H3K4me2 H3K9ac, binder concentration: 10 nM",0.954 ± 0.21
same,peptide microarray binding signal,"[2]; peptide modifications: H3K4me2 H3K9ac, binder concentration: 100 nM",0.716 ± 0.27
same,peptide microarray binding signal,[3]; [16],0.298 ± 0.09
same,peptide microarray binding signal,[3]; [17],0.293 ± 0.1
same,peptide microarray binding signal,[4]; [16],0.00778 ± 0.00063
same,peptide microarray binding signal,[4]; [17],0.00824 ± 0.00044
ARTKQTARKSTGG [H3 1-13 A R T Kme3 Q Tph A R K S T G G],peptide microarray binding signal,"[1]; peptide modifications: H3K4me3 H3T6ph, binder concentration: 50 nM",0.00724 ± 0.0003
same,peptide microarray binding signal,"[1]; peptide modifications: H3K4me3 H3T6ph, binder concentration: 500 nM",0.0154 ± 0.0024
same,peptide microarray binding signal,"[2]; peptide modifications: H3K4me3 H3T6ph, binder concentration: 10 nM",0.169 ± 0.048
same,peptide microarray binding signal,"[2]; peptide modifications: H3K4me3 H3T6ph, binder concentration: 100 nM",0.484 ± 0.12
same,peptide microarray binding signal,[3]; [18],0.323 ± 0.064
same,peptide microarray binding signal,[3]; [19],0.404 ± 0.061
same,peptide microarray binding signal,[4]; [18],0.0262 ± 0.0036
same,peptide microarray binding signal,[4]; [19],0.00865 ± 0.0019
ARTKQTARKSTGG [H3 1-13 A R T K Q T A R Kme2 S T G G],peptide microarray binding signal,"[1]; peptide modifications: H3K9me2, binder concentration: 50 nM",0.0139 ± 0.0015
same,peptide microarray binding signal,"[1]; peptide modifications: H3K9me2, binder concentration: 500 nM",0.0282 ± 0.0022
same,peptide microarray binding signal,"[2]; peptide modifications: H3K9me2, binder concentration: 10 nM",0.00668 ± 0.00014
same,peptide microarray binding signal,"[2]; peptide modifications: H3K9me2, binder concentration: 100 nM",0.00935 ± 0.00046
same,peptide microarray binding signal,[3]; [20],0.00104 ± 0.0001
same,peptide microarray binding signal,[3]; [21],0.000571 ± 1.1e-05
same,peptide microarray binding signal,[4]; [20],0.00128 ± 6.2e-05
same,peptide microarray binding signal,[4]; [21],0.000923 ± 9.6e-06
ARTKQTARKSTGG [H3 1-13 A R T K Q T A R Kac S T G G],peptide microarray binding signal,"[1]; peptide modifications: H3K9ac, binder concentration: 50 nM",0.0143 ± 0.00037
same,peptide microarray binding signal,"[1]; peptide modifications: H3K9ac, binder concentration: 500 nM",0.0461 ± 0.0053
same,peptide microarray binding signal,"[2]; peptide modifications: H3K9ac, binder concentration: 10 nM",0.0431 ± 0.012
same,peptide microarray binding signal,"[2]; peptide modifications: H3K9ac, binder concentration: 100 nM",0.0776 ± 0.0087
same,peptide microarray binding signal,[3]; [22],0.00276 ± 0.00088
same,peptide microarray binding signal,[3]; [23],0.00171 ± 7.1e-05
same,peptide microarray binding signal,[4]; [22],0.00554 ± 0.00013
same,peptide microarray binding signal,[4]; [23],0.00185 ± 0.00011
